# Activity calls are given as the source filed them.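 How the source made its calls, unless noted: active means fluorescence slope after compound addition differing from the mean of all screened samples at 99.7% confidence, in either direction; inactive means the rest.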
# Tests used:
# [1] = inhibitors of TNFa-induced NFkB p65 translocation, primary screen, imaging, HUVEC, MLSMR starter and 10KST1 sets (AID 438;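 active means inhibition above 20% together with a positive visual image hit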;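 further: compound added about 3h40 before a 20 min TNFalpha stimulation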;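 on inhibition: signal is the nuclear over cytoplasmic p65 intensity ratio per well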); conditions: HUVEC TNFa-induced p65 nuclear translocation; cell count: measured here: nuclei count (cytotoxicity indicator), at 2.08 µM; inhibition: at 2 µM, stronger effect = higher value, 0% TNFa-plus-vehicle, 100% no-TNFa wells
# [2] = reduction of polyQ htt aggregates in cells – imaging, exon1htt(103Q)mCFP cells, high-content imaging, primary screen (AID 483;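 active means visual image review flags a hit and inhibition of aggregation exceeds 20%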;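 further: compound exposure lasted 3 days before fixation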;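 on nuclei count: percent of the per-plate median nuclei count of sample wells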); conditions: exon1htt(103Q)mCFP cell line, aggregate imaging, at 2 µM; inhibition of aggregation: stronger effect = higher value; nuclei count: measured here: cell count, toxicity
# [3] = endothelial E-selectin expression blockers – imaging, HUVEC, immunofluorescence, MLSMR starter and 10KST1 sets, primary screen (AID 487;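 active means visually confirmed hit in the image check and inhibition above 20%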;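 on inhibition: signal is fraction of cell area covered by stained E-selectin grains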;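 on nuclei count: 100% = median nuclei count of all wells on the same plate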); conditions: HUVEC TNFalpha-induced E-selectin immunofluorescence imaging, at 2 µM; inhibition: stronger effect = higher value; nuclei count: measured here: cell number, toxicity
# [4] = molecular target: Voltage-gated potassium channel subunit beta-2 (Rattus norvegicus) (UniProt P62483); assay: inhibitors of rat Kvbeta2 reductase activity – biochemical, NADPH fluorescence, primary screen (AID 622;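 active means fluorescence slope higher than the sample average by over 3 SD, cut at about -0.22 in these data, passing the limit was not always enough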;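 further: slope of raw intensity against log time taken from 70 to 1610 s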); conditions: recombinant KvBeta, 4-cyanobenzaldehyde reduction, at 10 µM, stronger effect = higher value
# [5] = molecular target: Voltage-gated potassium channel subunit beta-2 (Rattus norvegicus) (UniProt P62483); assay: enhancers of rat Kvbeta2 NADPH turnover – biochemical, NADPH fluorescence, primary screen (AID 623;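 active means NADPH fluorescence slope more negative than the mean of all samples by about 3 SD, 99.7% confidence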;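 further: fluorescence intensity change per second fitted from 20 to 320 s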); conditions: Recombinant KvBeta, NADPH fluorescence decrease slope, 10 min; at 10 µM; stronger effect = lower value
# [6] = molecular target: Alpha-2C adrenergic receptor (Homo sapiens) (UniProt P18825); assay: compounds altering alpha2C-coupled GIRK flux – cell-based, HEK293 alpha2C/GIRK1/2, thallium flux, primary screen (AID 624); conditions: thallium flux BTC fluorescence, at 10 µM, actives lie on both sides;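 further: slope of fluorescence ratio to pre-addition baseline per second over 15 to 24 s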
# [7] = blockers of RIG-like receptor reporter activation – cell-based, Sendai virus stimulus, luciferase, 10K MLSCN set, TLR/RLR signaling modifier project, primary screen (AID 602276;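 active means inhibition at or above 50% at 10 µM; inactive means inhibition below 50%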;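 further: firefly luciferase from ISG56 promoter only with Renilla not read in this screen; 0% = Sendai virus plus DMSO and 100% = medium plus DMSO without virus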); conditions: HEK293 RL24 IRF3 luciferase reporter, at 10 µM, stronger effect = higher value
# [8] = TLR3 IRF3 reporter activation blockers – cell-based, poly I:C stimulus, luciferase, 10K MLSCN set, primary screen (AID 602277;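 active means inhibition of the reporter signal at or above 50%; inactive means inhibition below 50%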); conditions: HEK293-TLR3 RL24 IRF3 luciferase reporter, at 10 µM, stronger effect = higher value
# Chain of Alpha-2C adrenergic receptor (Homo sapiens) (P18825 whole entry, looked up): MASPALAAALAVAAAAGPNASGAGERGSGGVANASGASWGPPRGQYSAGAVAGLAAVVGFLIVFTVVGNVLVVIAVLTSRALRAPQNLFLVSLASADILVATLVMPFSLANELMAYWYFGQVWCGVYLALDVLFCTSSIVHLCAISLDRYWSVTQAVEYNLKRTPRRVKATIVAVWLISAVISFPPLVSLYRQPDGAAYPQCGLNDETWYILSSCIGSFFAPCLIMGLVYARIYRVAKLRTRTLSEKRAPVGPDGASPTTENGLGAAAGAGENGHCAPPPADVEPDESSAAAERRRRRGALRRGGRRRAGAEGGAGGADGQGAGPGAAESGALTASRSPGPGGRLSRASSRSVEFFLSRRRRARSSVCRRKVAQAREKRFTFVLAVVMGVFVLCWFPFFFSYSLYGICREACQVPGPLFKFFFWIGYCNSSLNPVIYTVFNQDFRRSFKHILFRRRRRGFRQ
# Chain of Voltage-gated potassium channel subunit beta-2 (Rattus norvegicus) (P62483 whole entry, looked up): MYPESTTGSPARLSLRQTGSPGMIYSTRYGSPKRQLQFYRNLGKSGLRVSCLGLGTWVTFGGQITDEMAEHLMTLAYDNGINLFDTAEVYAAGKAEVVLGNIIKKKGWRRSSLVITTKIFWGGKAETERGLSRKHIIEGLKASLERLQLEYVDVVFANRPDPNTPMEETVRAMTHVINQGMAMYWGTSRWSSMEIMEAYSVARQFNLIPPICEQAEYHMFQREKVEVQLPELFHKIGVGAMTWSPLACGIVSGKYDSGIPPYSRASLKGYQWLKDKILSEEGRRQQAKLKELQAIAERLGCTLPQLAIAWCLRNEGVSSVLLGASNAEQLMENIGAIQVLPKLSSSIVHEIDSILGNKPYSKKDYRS
Compound,cell count [1],inhibition [1],inhibition of aggregation [2],nuclei count [2],inhibition [3],nuclei count [3],fluorescence slope [4],NADPH fluorescence slope [5],slope [6],inhibition [7],inhibition [8]
CC(=O)Nc1cc(NC(C)=O)cc(C(=O)OCC(=O)N2CC(C)OC(C)C2)c1 (centres undefined),492,-3.9% (inactive),22.1% (inactive),104%,6.9% (inactive),109%,-0.299 (inactive),-4.8e-05 (inactive),0.00487 (inactive),6% (inactive),8.11% (inactive)
O=c1/c(=C/c2ccco2)sc2nc(-c3ccccc3Br)nn12,343,0.2% (inactive),14.2% (inactive),107%,-34.7% (inactive),118%,-0.585 (inactive),-2.3e-05 (inactive),0.00315 (inactive),16.2% (inactive),18.1% (inactive)
CC1(C)NC(=O)N(CC(O)COc2ccc(-c3ccccc3)cc2)C1=O (centres undefined),260,-0.5% (inactive),4.5% (inactive),89.9%,-18.2% (inactive),125%,-0.425 (inactive),-6.5e-05 (inactive),0.00308 (inactive),-15.6% (inactive),1.46% (inactive)
Cc1onc(-c2ccccc2Cl)c1C(=O)Nc1cnn(Cc2ccccc2)c1,545,1.1% (inactive),-4% (inactive),121%,15.1% (inactive),120%,-0.545 (inactive),6.7e-06 (inactive),0.00545 (inactive),14.3% (inactive),32.6% (inactive)
Cc1ccc(OCc2nnc(SCC(=O)Nc3ccc4c(c3)OCO4)n2C)cc1,325,-6.5% (inactive),7.6% (inactive),77.3%,-59.2% (inactive),103%,-0.409 (inactive),-5.7e-05 (inactive),0.00504 (inactive),17.9% (inactive),12.7% (inactive)
COCCN(CC(=O)Nc1ccccc1C)S(=O)(=O)c1ccc(S(=O)(=O)N2CCCC2)cc1,404,-9.5% (inactive),-6.7% (inactive),103%,-18.2% (inactive),69.8%,-0.416 (inactive),-7.2e-05 (inactive),0.0043 (inactive),7.63% (inactive),13.5% (inactive)
O=C(Cn1nc(Cc2cccnc2)c2ccccc2c1=O)Nc1ccc2c(c1)OCO2,576,3% (inactive),22.2% (inactive),109%,-9.3% (inactive),98.3%,-0.55 (inactive),-3.9e-05 (inactive),0.00644 (inactive),10.9% (inactive),18.1% (inactive)
O=C(c1ccco1)N1CCN(c2nc(C(F)(F)F)nc3c2nnn3Cc2ccccc2)CC1,534,-2.5% (inactive),-6.6% (inactive),87.1%,-10.1% (inactive),103%,-0.484 (inactive),-5.9e-05 (inactive),0.00661 (inactive),3.06% (inactive),-42% (inactive)
O=C1c2ccccc2C(Nc2ccc3c(c2)OCCO3)N1Cc1ccco1 (centres undefined),548,-2% (inactive),17.5% (inactive),102%,-106% (inactive),132%,-0.589 (inactive),-2.3e-05 (inactive),0.00424 (inactive),12.3% (inactive),7.32% (inactive)
CC1(C(=O)NC2CCCCC2)CCC(=O)N1Cc1cccs1 (centres undefined),803,-0.6% (inactive),1.4% (inactive),104%,-78.3% (inactive),130%,-0.594 (inactive),-2.7e-05 (inactive),0.00547 (inactive),-11.7% (inactive),12.6% (inactive)
COC(=O)NCC(c1cccnc1)N1CCOCC1 (centres undefined),605,-11% (inactive),16.6% (inactive),97.8%,-24% (inactive),105%,-0.589 (inactive),-3.5e-05 (inactive),0.0059 (inactive),-1.28% (inactive),16.1% (inactive)
CCn1cc(C(=O)NCC2CCCO2)c(=O)c2cc(S(=O)(=O)N(C)C)ccc21 (centres undefined),767,-2.4% (inactive),-9.8% (inactive),105%,-50.6% (inactive),117%,-0.465 (inactive),-8.2e-05 (inactive),0.00671 (inactive),-12.7% (inactive),1.32% (inactive)
O=C(CSc1nc2cc(Cl)ccc2s1)N1CCN(C(=O)c2ccco2)CC1,725,2.4% (inactive),15.7% (inactive),97.9%,-126% (inactive),141%,-0.482 (inactive),-5.8e-05 (inactive),0.00555 (inactive),21.6% (inactive),27.6% (inactive)
Nc1nnc(-c2cn(-c3ccccc3)nc2-c2ccccc2)o1,523,-12.5% (inactive),-7.1% (inactive),90.3%,-16.3% (inactive),113%,-0.481 (inactive),1.3e-05 (inactive),0.00498 (inactive),-22.2% (inactive),-23.6% (inactive)

# Source: PubChem BioAssay
